Data from PubChem BioAssay AID2825 (Sanford-Burnham Center for Chemical Genomics, 2010).
Out of some 330,000 compounds screened, about 1,300 (0.39%) were called active. This is one part of a sample in which actives are shown more often than they occur.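 How the source made its calls: active means inhibition of 50% or more; inactive means inhibition below 50%.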

Test: NALP3 inflammasome inhibitors in reconstituted yeast, primary screen, luminescence, uHTS (AID 2825);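 further: plate controls were induced DMSO wells for no effect and uninduced yeast grown without galactose for full effect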
Conditions: Yeast reconstituted NLRP3/ASC/caspase-1, beta-gal luminescence, 24 h; at 10 µM; active compounds read high

inhibition, active:
O=[N+]([O-])/C=C/c1ccc2c(ccn2Cc2ccccc2)c1 92.3%
COc1cccc(/C=N/Nc2cc(C)nc(-c3ccccc3O)n2)c1O 54.1%
O=C(Nc1ccccc1)c1cc2ccccc2[nH]1 58.5%
C[C@@H]1C[C@@H]2O[C@H]2/C=C\C=C\C(=O)Cc2c(Cl)c(O)cc(O)c2C(=O)O1 53.1%
O=C(Nc1ccc2oc(-c3ccccc3F)nc2c1)c1ccco1 54.8%
Cn1c(=O)c(C(=O)Nc2ncccn2)c(O)c2ccccc21 50.1%
CCSc1nc2sc3c(c2c(=O)n1-c1ccc(C)cc1)CCN(C)C3 58.9%

inhibition, inactive:
COC(=O)c1ccc(S(=O)(=O)NCc2ccccc2)n1C 14.2%
O=C(Nc1ccc(S(=O)(=O)N2CCCCC2)cc1)C1CCN(C(=O)c2ccc(F)cc2)CC1 8.87%
CCn1nc(C)c(NC(=O)/C=C/c2ccc(OC)c(COc3ccc(Br)cc3)c2)c1C 7.05%
COc1cc(OC)cc(C(=O)Nc2ccc(-c3nc4ccccc4o3)c(O)c2)c1 10.3%
O=C(O)C1CCCN1C1=NS(=O)(=O)c2ccccc21 (centres undefined) -1.91%
Cc1onc(-c2c(Cl)cccc2Cl)c1C(=O)c1c[nH]c(C(=O)NC2CC2)c1 12.6%
CC(NC(=O)COC(=O)CCC(=O)c1ccc(Cl)cc1)c1ccccc1 (centres undefined) 6.94%
S=C(Nc1cccc(Cl)c1)Nc1ccc2c(c1)OCCO2 15%
CCn1c(=O)c(C(=O)NCc2ccc3c(c2)OCO3)c(O)c2ccccc21 17.1%
C=CCn1c(=O)c(C(=O)Nc2ncccc2O)c(O)c2ccccc21 22.7%
Cc1cccc(N=C2SC(C)CN2C(=O)CN2C(=O)NC3(CCCC3)C2=O)c1 (centres undefined) -3.71%
COc1cc(NC(=O)C2=CC(c3ccco3)=NS(=O)(=O)N2C)cc(OC)c1OC 2.53%
O=C(CCNC(=O)c1ccccc1)NN=Cc1ccc(Br)o1 20.8%
COc1ccc(CCNS(=O)(=O)c2ccc(Cl)s2)cc1OC 11%
O=C(c1ccco1)N1CCN(C(=O)c2cc(-c3ccccc3F)no2)CC1 -3.69%
COCCN(C(=O)CC1CCCCC1)c1c(N)n(CC(C)C)c(=O)[nH]c1=O 6.27%
O=C(OCc1cc2ccccc2[nH]c1=O)c1cccnc1 11.2%
CC(=O)O[C@H]1CC[C@@]2(C)[C@@H](CC[C@@H]3[C@@H]2CC[C@]2(C)[C@@H](C(C)(C)O)C[C@@H]32)C1 32.9%
CCn1c(=S)sc2c(=O)n(CC(=O)Nc3ccc(OC)cc3)c(C)nc21 18.2%
COc1ccc(-c2n[nH]c3c2CN(C(=O)c2ccc(F)cc2)CC3)cc1 19%
CCN(CC)C(=O)c1sc2nc(-c3ccccc3)ccc2c1N 20.7%
FC(F)(F)c1cccc(NC(=S)Nc2cccc(Cl)c2)c1 2.63%
